This note sets out measurements from PubChem BioAssay (Tox21).

Several values for one entry are separate records, joined by “and”; a condition that tells them apart may be missing. Identical values can stand only once. Inconclusive results are not listed. A structure can be active in one record and inactive in another. Activity calls are given as the source filed them. Unless noted, the call rests on the fitted dose curve; in most records, active means well fitted curve in the direction sought with a large enough effect in the repeat runs; inconclusive means weak or mixed curves; inactive means no such curve, though single readings can be large; an effect the other way counts as inactive or inconclusive.

Experiment [1] can be described thus: qHTS assay to test for compound auto fluorescence at 535 nm (green) in HEK293 cells (AID 720680).
Experiment [2] can be described thus: qHTS assay to test for compound auto fluorescence at 460 nm (blue) in HEK293 cell free culture (AID 720681). In outline:
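Test compounds were pinned into cell-free culture medium (DMEM with 10% FBS) and fluorescence was read directly at Ex/Em 405/460 nm. Signals were expressed as fluorescence equivalents of triamterene, with DMSO vehicle as control.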

The nature of experiment [3]: qHTS assay to test for compound auto fluorescence at 535 nm (green) in HEK293 cell free culture (AID 720682). Put shortly:
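Fluorescein serves as the green reference fluorophore; each compound's intrinsic emission at 535 nm (excitation 485 nm) is reported as an equivalent amount of that dye, measured in serum-containing DMEM without cells.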

Experiment [4] is described as follows: qHTS assay to test for compound auto fluorescence at 590 nm (red) in HEK293 cell free culture (AID 720683). Put shortly:
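Tox21 10K library compounds were pinned into cell-free DMEM with 10% FBS and fluorescence was read at excitation 540 nm. Activity is expressed as Rose Bengal sodium equivalency.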

Experiment [5] in a line: qHTS assay to test for compound auto fluorescence at 590 nm (red) in HepG2 cell free culture (AID 720684). Put shortly: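 Measured in medium alone (MEM containing 10% FBS) following pintool addition of compound; emission at 590 nm with 540 nm excitation, referenced to Rose Bengal sodium.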
A short description of experiment [6]: qHTS assay to test for compound auto fluorescence at 460 nm (blue) in HepG2 cell free culture (AID 720685). Put shortly:
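Compound (23 nL) or DMSO pinned into cell-free MEM with 10% FBS; blue fluorescence read at 405/460 nm excitation/emission, expressed as auto-fluorescence equivalency to triamterene.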

Experiment [7] is described as follows: qHTS assay to test for compound auto fluorescence at 535 nm (green) in HepG2 cell free culture (AID 720686).
Experiment [8] in a line: qHTS assay to test for compound auto fluorescence at 460 nm (blue) in HepG2 cells (AID 720687). Put shortly:
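Cells (2,000/well in MEM with 10% FBS) attached overnight at 37 C, then were exposed to compound or DMSO for 1 hr at 37 C, 5% CO2. Fluorescence read at Ex/Em 405/460 nm, expressed as triamterene-equivalent signal.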

Experiment [9] addresses Glucocorticoid receptor (Homo sapiens) (UniProt P04150). Briefly: qHTS assay to identify small molecule agonists of the glucocorticoid receptor (GR) signaling pathway (AID 720691; active means well fitted activation curve with a large enough effect in the signal ratio in the repeat runs, not every such curve was filed as active; the % refers to the signal ratio). In outline:
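Reporter read-out: fluorescence intensity following 2 h room-temperature LiveBLAzer B/G FRET substrate loading. Prior step: GR-bla HeLa cells held 4 h, then treated 18 h at 37 C.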

Experiment [10] shares this target. Briefly: qHTS assay to identify small molecule antagonists of the glucocorticoid receptor (GR) signaling pathway (AID 720692; active means well fitted inhibition curve with a large enough effect in the signal ratio in the repeat runs, not every such curve was filed as active; the % refers to the signal ratio; further: potency means the concentration at half of the fitted maximal effect). Put shortly:
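Dexamethasone (5 nM final) stimulated a stably integrated GRE-beta-lactamase reporter in HeLa cells during 18 h co-incubation with compounds; signal was quantified as fluorescence intensity of B/G FRET substrate after 2 h.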

Experiment [11] can be described thus: qHTS assay to identify small molecule antagonists of the glucocorticoid receptor (GR) signaling pathway - cell viability counter screen (AID 720693). Further: nearly all actives have a fitted effect of over 55% in size.
The nature of experiment [12]: qHTS assay for identifying genotoxic compounds that show differential cytotoxicity against isogenic chicken DT40 cell lines with known DNA damage response pathways - Rev3 mutant cell line (AID 743014). Further: nearly all actives have a fitted effect of over 55% in size.
A short description of experiment [13]: qHTS assay for identifying genotoxic compounds that show differential cytotoxicity against isogenic chicken DT40 cell lines with known DNA damage response pathways - Rad54/Ku70 mutant cell line (AID 743015). Further: nearly all actives have a fitted effect of over 60% in size.
For experiment [14], the target named is Androgen receptor (Homo sapiens) (UniProt P10275). Briefly: qHTS assay to identify small molecule antagonists of the androgen receptor (AR) signaling pathway (AID 743035; active means well fitted inhibition curve with a large enough effect in the signal ratio in the repeat runs, not every such curve was filed as active; the % refers to the signal ratio). In outline: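 Using qHTS, AR-UAS-bla GripTite HEK293 cells received compound, then R1881, and were cultured 16 h at 37C/5% CO2 before a 2 h room-temperature LiveBLAzer B/G FRET substrate step and fluorescence measurement.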

Experiment [15] has the same target. Briefly: qHTS assay to identify small molecule agonists of the androgen receptor (AR) signaling pathway using the MDA cell line (AID 743040; further: nearly all actives have a fitted effect of over 20% in size). Put shortly:
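Luminescence from ONE-Glo, read after 30 min at room temperature, reflects MMTV-driven luciferase in MDA-kb2 cells (AR- and GR-responsive). Treatment lasted 16 h at 37C, 0% CO2.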

For experiment [16] the target is unchanged. Briefly: qHTS assay to identify small molecule antagonists of the androgen receptor (AR) signaling pathway using the MDA cell line (AID 743042; further: nearly all actives have a fitted effect of over 55% in size). In outline:
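MDA-kb2 cells (human breast carcinoma, stably carrying an MMTV-luciferase reporter responsive to AR and GR) were plated at 3,000 cells/well and preincubated 5 hr at 37C, then given compound plus R1881 agonist for 16 h. ONE-Glo luminescence was read.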

The nature of experiment [17]: qHTS assay to identify small molecule antagonists of the thyroid receptor (TR) signaling pathway - cell viability counter screen (AID 743064). Further: nearly all actives have a fitted effect of over 50% in size. In outline: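 Fluorescence from CellTiter-Fluor, added after 23.5 h exposure at 37 °C, reported viability of GH3.TRE-Luc cells co-treated with compound and 1 nM T3. Measured in the same wells as the luciferase TR readout.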

Experiment [18] in a line: qHTS assay for identifying genotoxic compounds that show differential cytotoxicity against isogenic chicken DT40 cell lines with known DNA damage response pathways - wild type cell line (AID 743012). Further: nearly all actives have a fitted effect of over 60% in size. Put shortly:
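Using parental DT40 (300 cells/well), compounds delivered in DMSO incubate 40 h at 37 C/5% CO2. CellTiter-Glo reagent then stands 30 min at room temperature, and luminescence gives cell viability.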

A short description of experiment [19]: qHTS assay to identify small molecule antagonists of the androgen receptor (AR) signaling pathway - cell viability counter screen (AID 743033; further: nearly all actives have a fitted effect of over 45% in size).
The nature of experiment [20]: qHTS assay to identify small molecule antagonists of the androgen receptor (AR) signaling pathway using the MDA cell line - cell viability counter screen (AID 743041; further: nearly all actives have a fitted effect of over 45% in size). Put shortly: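 Viability counter screen run alongside the AR antagonist reporter: cells seeded 5 h before compound, R1881 added, 16 h incubation at 37C without CO2, fluorescent CellTiter-Fluor signal quantified.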
On the % scale 0 is the no-effect control and ±100 the full control effect.

Chain of Androgen receptor (Homo sapiens) (P10275 whole entry, looked up): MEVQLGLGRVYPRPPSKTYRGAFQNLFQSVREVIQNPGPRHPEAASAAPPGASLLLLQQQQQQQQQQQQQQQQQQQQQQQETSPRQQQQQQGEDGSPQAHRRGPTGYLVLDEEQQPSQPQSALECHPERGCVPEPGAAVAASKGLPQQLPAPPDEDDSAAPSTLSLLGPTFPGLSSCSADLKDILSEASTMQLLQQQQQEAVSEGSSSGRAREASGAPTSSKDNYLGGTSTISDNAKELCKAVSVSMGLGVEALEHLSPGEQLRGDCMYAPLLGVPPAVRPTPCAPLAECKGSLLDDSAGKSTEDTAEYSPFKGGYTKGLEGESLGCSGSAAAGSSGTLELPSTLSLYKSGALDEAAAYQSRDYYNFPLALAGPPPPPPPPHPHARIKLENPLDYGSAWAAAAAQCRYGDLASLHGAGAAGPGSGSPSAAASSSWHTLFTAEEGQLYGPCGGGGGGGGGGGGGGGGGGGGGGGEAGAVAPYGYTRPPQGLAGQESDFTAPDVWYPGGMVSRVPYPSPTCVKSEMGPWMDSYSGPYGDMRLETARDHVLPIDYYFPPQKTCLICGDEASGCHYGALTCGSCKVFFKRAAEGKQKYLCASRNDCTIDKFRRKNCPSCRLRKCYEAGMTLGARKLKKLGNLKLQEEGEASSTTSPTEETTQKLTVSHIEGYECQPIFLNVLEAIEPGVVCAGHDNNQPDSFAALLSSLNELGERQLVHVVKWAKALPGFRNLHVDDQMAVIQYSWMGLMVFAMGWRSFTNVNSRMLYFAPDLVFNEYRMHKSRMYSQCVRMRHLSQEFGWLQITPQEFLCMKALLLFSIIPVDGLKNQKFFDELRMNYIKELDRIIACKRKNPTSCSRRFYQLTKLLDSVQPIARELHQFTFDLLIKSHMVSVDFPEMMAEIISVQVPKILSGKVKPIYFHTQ
Chain of Glucocorticoid receptor (Homo sapiens) (P04150 whole entry, looked up): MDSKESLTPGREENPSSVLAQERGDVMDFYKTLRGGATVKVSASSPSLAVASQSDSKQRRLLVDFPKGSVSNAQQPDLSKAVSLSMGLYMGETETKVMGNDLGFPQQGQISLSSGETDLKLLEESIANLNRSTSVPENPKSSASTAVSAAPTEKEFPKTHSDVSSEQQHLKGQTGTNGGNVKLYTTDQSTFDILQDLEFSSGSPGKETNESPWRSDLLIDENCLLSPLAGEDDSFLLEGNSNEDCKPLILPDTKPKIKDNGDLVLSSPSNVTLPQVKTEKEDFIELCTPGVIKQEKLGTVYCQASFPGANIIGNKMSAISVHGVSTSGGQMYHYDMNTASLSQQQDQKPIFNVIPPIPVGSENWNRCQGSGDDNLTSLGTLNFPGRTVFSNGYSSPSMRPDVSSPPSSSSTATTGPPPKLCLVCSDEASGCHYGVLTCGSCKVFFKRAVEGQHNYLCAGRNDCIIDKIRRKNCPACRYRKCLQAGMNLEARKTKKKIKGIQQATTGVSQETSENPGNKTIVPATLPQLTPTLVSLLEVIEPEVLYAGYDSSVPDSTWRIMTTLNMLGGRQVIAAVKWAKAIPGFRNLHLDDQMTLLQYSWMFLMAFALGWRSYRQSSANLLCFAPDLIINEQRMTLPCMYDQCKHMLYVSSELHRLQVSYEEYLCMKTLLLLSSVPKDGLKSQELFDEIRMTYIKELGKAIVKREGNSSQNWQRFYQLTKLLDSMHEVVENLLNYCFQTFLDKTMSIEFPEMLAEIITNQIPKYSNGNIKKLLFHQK

For `CC(C)c1ccccc1`, the call in experiment [1], in [2], in experiment [3], in experiment [4], in experiment [5] and in experiment [6] was inactive. For the same molecule, the call in experiment [7], in experiment [8], in experiment [11] and in experiment [16] was inactive. For the same molecule, the Potency result in [9], in experiment [10], in experiment [12], in [13], in experiment [14] and in [15] was “inactive” throughout. Further, the Potency entry in [17] is “inactive”.

As to `C[C@]12C(=O)OC(=O)[C@H]1[C@H]1C=C[C@@H]2C1`, the call in experiment [1], in experiment [2], in experiment [3], in experiment [4], in experiment [5] and in [6] was inactive. For the same molecule, the result in experiment [7], in [8] and in [11] was inactive. Also, the Potency entry in [9], in [10], in experiment [18], in experiment [12], in experiment [13] and in experiment [17] was “inactive” in each case.

With `CC(C)C1=CC2=CC[C@@H]3[C@](C)(CCC[C@@]3(C)C(=O)O)[C@H]2CC1`, the result in experiment [1], in [2], in [3], in experiment [4], in [5] and in experiment [6] was inactive. The result in experiment [7], in [8], in experiment [11] and in experiment [19] was inactive. Also, the Potency result in experiment [9], in [18], in experiment [12], in experiment [13], in [20] and in [17] was “inactive” each time. Also, the Potency entry in [10] is “inactive and 54.9 µM (active)”.

Turning to `CC(CNC1CCCCC1)OC(=O)c1ccccc1` (configuration not stated), the fluorescence, % of fluorescein in experiment [1] was 0.0598% [at 18.6 µM] (inactive). Moreover, the fluorescence, % of fluorescent control is 0.0629% [at 18.6 µM] (inactive) in experiment [2], -0.008% [at 18.6 µM] (inactive) in [4], -0.0346% [at 18.6 µM] (inactive) in [6] and -0.124% [at 18.6 µM] (inactive) in experiment [8]. Moreover, in [3], the activity change is 0.0004% [at 18.6 µM] (inactive). Also, the fluorescence, % of Rose Bengal in experiment [5] is 0.136% [at 18.6 µM] (inactive). For the same molecule, in experiment [7], the fluorescence, % of fluorescein control is -0.0274% [at 18.6 µM] (inactive). Also, the Potency entry in experiment [9], in experiment [10], in experiment [18], in [12], in [13] and in [20] was “inactive” throughout. Further, the Potency result in experiment [17] was “inactive”. The call in [11] and in [19] was inactive.

As to `O=C1CCCc2ccccc21`, the call in experiment [1], in experiment [2], in experiment [3], in experiment [4], in experiment [5] and in [6] was inactive. Moreover, the molecule was called inactive in experiment [7], in experiment [8], in experiment [11] and in [19]. The Potency result in experiment [9], in experiment [10], in experiment [18], in experiment [12], in experiment [13] and in [20] was “inactive” throughout. For the same molecule, the Potency entry in [17] was “inactive”.

As to `CCOc1ccccc1N`, the call in experiment [1], in experiment [2], in experiment [3], in experiment [4], in experiment [5] and in [6] was inactive. The molecule was classed as inactive in experiment [7], in experiment [8], in [11] and in experiment [19]. Further, the Potency entry in [9], in [10], in experiment [18], in [12], in experiment [13] and in experiment [20] was “inactive” in each case. In addition, in [17], the Potency result was “inactive”.

Take `CC1=C(O)C(=O)OC1C` (configuration not stated): the molecule was called inactive in [1], in experiment [2], in [3], in experiment [4], in [5] and in experiment [6]. Besides, the molecule was called inactive in [7], in experiment [8], in experiment [11] and in experiment [19]. Besides, the Potency result in [9], in experiment [10], in experiment [18], in experiment [12], in experiment [13] and in experiment [20] was “inactive” each time. Moreover, in [17], the Potency result is “inactive”.
